Calls of active or inactive are those of the source.
Experiments:
[1] = biological target: Albumin (Bos taurus) (UniProt P02769); assay: compounds binding labelled BSA control protein – biochemical, small-molecule microarray, Alexa647 label, 635/667 nm fluorescence, artefact control for SMM control protein annotation, profiling panel (AID 1118); details: BSA-A647 binding, fluorescence 635 nm, higher = more signal;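 further: score merges 667 nm emission intensity and signal-to-noise per printed compound spot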
[2] = probe aXIP binding to arrayed compounds – biochemical, NeuroSMM set, 635/667 nm fluorescence, primary screen (AID 1119); details: small-molecule microarray, higher = more signal, called active from +8 up or from −8 down;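 further: probe is the protein aXip251-270 applied at 1 µg/mL to compound-printed slides; binding of probe to printed compounds measured as 667 nm fluorescence plus signal to noise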
[3] = probe aNOTCH3 binding on compound microarray – biochemical, small-molecule microarray, 635/667 nm fluorescence, primary screen (AID 1120); details: higher = more signal;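 further: probe is a biotin-tagged antibody raised against NOTCH3 rather than NOTCH3 protein; score merges spot fluorescence near 667 nm with spot signal to noise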
[4] = probe aNOTCH2 binding on compound microarray – biochemical, small-molecule microarray, 635/667 nm fluorescence, primary screen (AID 1121); details: higher = more signal;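 further: score merges feature fluorescence read at 667 nm with its signal to noise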
[5] = biological target: Carbonic anhydrase 2 (Homo sapiens) (UniProt P00918); assay: compounds binding carbonic anhydrase 2 – biochemical, small-molecule microarray, Alexa647-labelled CAII, profiling panel (AID 1122); details: CAII-A647 binding fluorescence, higher = more signal
[6] = COS7 lysate on small-molecule microarray, probe aHis, 635 nm (AID 1123); details: COS7 cell lysate, fluorescence, higher = more signal;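 further: z-score combines 667nm fluorescence intensity with signal-to-noise per printed compound spot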
[7] = probe aLAP1 signal on lysate-treated microarray – cell lysate, small-molecule microarray, COS7 lysate, primary screen (AID 1124); details: probe aLAP1, fluorescence, higher = more signal;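 further: lysate comes from COS7 cells expressing LAP1 and is applied at 0.3 µg/mL; score merges spot fluorescence near 667 nm with signal-to-noise over triplicate slides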
[8] = tested on: Sam68 (KHDRBS1); assay: compounds binding KHDRBS1 protein – biochemical, small-molecule microarray, 635 nm fluorescence, primary screen (AID 1125); details: higher = more signal;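 further: score merges 667 nm channel intensity with signal to noise over triplicate slides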
[9] = tested on: Chordin-like protein 2 (CHRDL2); assay: compounds binding chordin-like 2 – biochemical, small-molecule microarray, 635 nm fluorescence, primary screen (AID 1126); details: fluorescence 635 nm, higher = more signal;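 further: printed compound slides probed with Chrdl2 protein at 4 µg/mL for 1 h at 4 C; score merges 667 nm emission intensity with signal to noise over three replicate slides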
[10] = biological target: Concanavalin-A (Canavalia ensiformis) (UniProt P02866); assay: compounds binding concanavalin A lectin – biochemical, small-molecule microarray, Alexa647 label, 635 nm, artefact control for SMM control protein annotation, primary screen (AID 1127); details: ConA-A647 binding fluorescence, higher = more signal;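 further: z combines 667 nm emission intensity with signal-to-noise across three replicate slides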
[11] = compounds binding Alexa647 anti-His antibody – biochemical, small-molecule microarray, 635 nm fluorescence, artefact control for SMM control protein annotation, primary screen (AID 1128); details: higher = more signal;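 further: score merges feature fluorescence with signal-to-noise for each printed compound spot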
[12] = tested on: Human papillomavirus type 1a E7 protein (residues 1-88); assay: HPV1a E7 small-molecule binders, primary screen, biochemical, small-molecule microarray, residues 1-88, 635 nm (AID 1129); details: small-molecule microarray binding, fluorescence 635 nm; higher = more signal
[13] = biological target: Focal adhesion kinase 1 (Homo sapiens) (UniProt Q05397); assay: PTK2 protein binding on printed compound slides – biochemical, small-molecule microarray, 635/667 nm fluorescence, BSA, DTT, primary screen (AID 1130); details: 635 nm fluorescence, higher = more signal;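 further: composite of spot emission at 667 nm and signal to noise over triplicate slides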
[14] = tested on: Fibrinogen (Alexa647-labelled); assay: Alexa647-fibrinogen binding to printed small molecules – biochemical, small-molecule microarray, 635/667 nm fluorescence, artefact control for SMM control-protein annotation, profiling panel (AID 1131); details: fibrinogen-A647 binding fluorescence, higher = more signal;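 further: z-score merges 667 nm fluorescence with per-spot signal-to-noise over triplicate slides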
[15] = biological target: Follistatin (Homo sapiens) (UniProt P19883); assay: FST protein binding to printed compounds – biochemical, small-molecule microarray, 635/667 nm fluorescence, primary screen (AID 1132); details: 635 nm fluorescence, higher = more signal
[16] = biological target: Fibroblast growth factor 2 (Homo sapiens) (UniProt P09038); assay: basic fibroblast growth factor binding to printed compounds – biochemical, small-molecule microarray, 635/667 nm fluorescence, primary screen (AID 1133); details: FGF2, fluorescence 635/667, higher = more signal
[17] = JC-1 mitochondrial potential readout, lung cancer cells – cell-based, A549, JC-1 fluorescence, basal, 24 h, 100 nL, profiling panel (AID 1138); details: higher = more signal;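 further: A549 lung adenocarcinoma cells under basal conditions with no added stimulus; test concentration not given here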
[18] = tested on: Lefty1; assay: Lefty1 protein binding to printed compounds – biochemical, small-molecule microarray, 635/667 nm fluorescence, primary screen (AID 1139); details: fluorescence 635/667, higher = more signal
[19] = tested on: wheat germ agglutinin (Triticum aestivum), Alexa647-labelled; assay: Alexa647-WGA lectin binding to printed small molecules – biochemical, small-molecule microarray, 635/667 nm fluorescence, artefact control for SMM control-protein annotation, profiling panel (AID 1140); details: WGA-A647 binding, 635 nm fluorescence, higher = more signal;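 further: score merges 667 nm feature emission with signal to noise over triplicate slides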
[20] = biological target: Luciferin 4-monooxygenase (Photinus pyralis) (UniProt P08659); assay: inhibition of purified Photinus pyralis luciferase – biochemical, luminescence, purified enzyme, 2006 set, primary screen (AID 1141); details: purified firefly luciferase, SteadyGlo luminescence, 30 min; higher = more signal, called active from +8 up or from −8 down;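 further: cell-free assay with purified firefly luciferase at 100 ng per well in PBS; test concentration not given here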
Luciferin 4-monooxygenase (Photinus pyralis), sequence (P08659 whole entry, looked up): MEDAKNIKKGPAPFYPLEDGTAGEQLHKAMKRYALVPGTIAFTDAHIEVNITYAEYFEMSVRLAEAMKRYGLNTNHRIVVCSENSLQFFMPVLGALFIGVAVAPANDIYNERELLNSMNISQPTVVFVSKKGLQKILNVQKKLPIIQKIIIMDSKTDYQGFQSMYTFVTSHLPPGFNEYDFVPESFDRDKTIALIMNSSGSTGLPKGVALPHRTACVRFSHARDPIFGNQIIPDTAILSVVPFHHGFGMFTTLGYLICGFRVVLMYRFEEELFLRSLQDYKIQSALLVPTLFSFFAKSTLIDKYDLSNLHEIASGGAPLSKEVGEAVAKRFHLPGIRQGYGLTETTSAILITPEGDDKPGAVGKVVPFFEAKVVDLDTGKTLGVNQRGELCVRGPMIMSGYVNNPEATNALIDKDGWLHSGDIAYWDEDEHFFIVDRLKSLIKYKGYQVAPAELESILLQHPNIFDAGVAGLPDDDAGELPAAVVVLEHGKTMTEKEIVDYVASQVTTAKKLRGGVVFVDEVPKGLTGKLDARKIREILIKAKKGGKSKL

Follistatin (Homo sapiens), sequence (P19883 whole entry, looked up): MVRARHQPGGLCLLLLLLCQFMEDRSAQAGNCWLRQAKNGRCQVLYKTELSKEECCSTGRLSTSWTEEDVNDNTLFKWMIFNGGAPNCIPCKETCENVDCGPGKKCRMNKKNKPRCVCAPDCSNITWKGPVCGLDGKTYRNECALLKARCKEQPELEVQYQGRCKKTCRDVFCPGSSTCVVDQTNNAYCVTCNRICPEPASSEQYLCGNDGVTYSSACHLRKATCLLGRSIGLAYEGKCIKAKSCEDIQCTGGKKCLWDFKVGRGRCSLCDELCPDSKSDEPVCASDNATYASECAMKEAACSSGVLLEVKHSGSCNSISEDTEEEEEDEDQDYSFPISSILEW
Concanavalin-A (Canavalia ensiformis), sequence (P02866 whole entry, looked up): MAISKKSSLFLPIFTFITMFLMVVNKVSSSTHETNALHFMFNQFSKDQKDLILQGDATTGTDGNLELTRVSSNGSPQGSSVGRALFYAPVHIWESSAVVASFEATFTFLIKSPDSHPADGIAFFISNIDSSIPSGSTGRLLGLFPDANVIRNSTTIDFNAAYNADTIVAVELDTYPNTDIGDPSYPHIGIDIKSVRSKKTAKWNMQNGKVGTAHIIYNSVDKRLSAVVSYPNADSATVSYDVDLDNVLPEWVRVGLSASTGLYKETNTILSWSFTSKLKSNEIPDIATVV
Albumin (Bos taurus), sequence (P02769 whole entry, looked up): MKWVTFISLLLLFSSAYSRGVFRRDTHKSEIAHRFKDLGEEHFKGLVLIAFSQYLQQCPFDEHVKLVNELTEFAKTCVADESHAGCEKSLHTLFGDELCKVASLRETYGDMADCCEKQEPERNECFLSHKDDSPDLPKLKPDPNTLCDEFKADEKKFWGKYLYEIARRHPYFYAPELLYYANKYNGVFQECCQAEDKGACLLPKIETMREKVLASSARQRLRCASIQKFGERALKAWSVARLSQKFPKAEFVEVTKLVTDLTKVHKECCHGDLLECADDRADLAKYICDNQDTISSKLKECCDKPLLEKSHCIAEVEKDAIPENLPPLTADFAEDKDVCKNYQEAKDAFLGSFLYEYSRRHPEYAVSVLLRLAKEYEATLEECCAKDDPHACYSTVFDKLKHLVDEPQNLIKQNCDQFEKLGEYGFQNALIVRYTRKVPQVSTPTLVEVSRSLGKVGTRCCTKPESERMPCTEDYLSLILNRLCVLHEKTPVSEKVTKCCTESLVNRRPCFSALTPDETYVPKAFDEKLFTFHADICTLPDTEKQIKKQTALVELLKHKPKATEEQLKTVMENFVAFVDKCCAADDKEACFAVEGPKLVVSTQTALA
Fibroblast growth factor 2 (Homo sapiens), sequence (P09038 whole entry, looked up): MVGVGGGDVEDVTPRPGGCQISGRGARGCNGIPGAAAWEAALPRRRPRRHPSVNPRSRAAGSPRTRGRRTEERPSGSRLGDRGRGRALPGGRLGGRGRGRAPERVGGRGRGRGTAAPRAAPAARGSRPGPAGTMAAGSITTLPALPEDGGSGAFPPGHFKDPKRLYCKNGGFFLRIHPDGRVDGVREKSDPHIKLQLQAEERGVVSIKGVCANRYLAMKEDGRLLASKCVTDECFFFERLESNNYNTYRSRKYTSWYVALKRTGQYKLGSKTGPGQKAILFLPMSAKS
Focal adhesion kinase 1 (Homo sapiens), sequence (Q05397 whole entry, looked up): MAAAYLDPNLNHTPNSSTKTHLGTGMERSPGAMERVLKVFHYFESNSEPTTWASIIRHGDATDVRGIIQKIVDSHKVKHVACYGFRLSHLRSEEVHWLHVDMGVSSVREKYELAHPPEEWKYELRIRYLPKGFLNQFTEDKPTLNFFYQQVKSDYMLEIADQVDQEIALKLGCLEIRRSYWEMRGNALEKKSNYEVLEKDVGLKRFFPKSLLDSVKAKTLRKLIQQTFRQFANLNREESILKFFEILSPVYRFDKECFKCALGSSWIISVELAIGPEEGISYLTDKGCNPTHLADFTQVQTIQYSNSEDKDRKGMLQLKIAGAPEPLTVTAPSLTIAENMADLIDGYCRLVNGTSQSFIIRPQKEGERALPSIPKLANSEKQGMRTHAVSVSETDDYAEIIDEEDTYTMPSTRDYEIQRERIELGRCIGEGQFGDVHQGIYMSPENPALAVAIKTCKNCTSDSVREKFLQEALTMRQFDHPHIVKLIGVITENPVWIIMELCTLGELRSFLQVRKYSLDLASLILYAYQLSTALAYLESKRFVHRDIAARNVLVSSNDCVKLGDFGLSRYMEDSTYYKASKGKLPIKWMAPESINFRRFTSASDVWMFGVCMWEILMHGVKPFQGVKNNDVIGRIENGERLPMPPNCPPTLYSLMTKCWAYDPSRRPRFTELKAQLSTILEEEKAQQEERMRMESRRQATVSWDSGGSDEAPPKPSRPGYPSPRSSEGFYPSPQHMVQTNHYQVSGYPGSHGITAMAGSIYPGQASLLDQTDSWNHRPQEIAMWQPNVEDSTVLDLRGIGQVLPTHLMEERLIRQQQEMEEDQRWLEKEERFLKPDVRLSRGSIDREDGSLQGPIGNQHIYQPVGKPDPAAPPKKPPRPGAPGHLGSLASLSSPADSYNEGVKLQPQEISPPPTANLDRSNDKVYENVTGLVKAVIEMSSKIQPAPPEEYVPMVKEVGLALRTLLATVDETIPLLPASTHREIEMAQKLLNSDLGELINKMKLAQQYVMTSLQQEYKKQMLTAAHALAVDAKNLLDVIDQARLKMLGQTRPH

| SMILES | composite z-score [1] | composite Z-score [2] | composite z-score [3] | composite z-score [4] | composite z-score [5] | composite z-score [6] | composite z-score [7] | composite z-score [8] | composite z-score [9] | composite z-score [10] | composite z-score [11] | composite z-score [12] | composite z-score [13] | composite z-score [14] | composite z-score [15] | composite z-score [16] | z-score [17] | composite z-score [18] | composite z-score [19] | z-score [20] |
| --- | --- | --- | --- | --- | --- | --- | --- | --- | --- | --- | --- | --- | --- | --- | --- | --- | --- | --- | --- | --- |
| COC(=O)CC=C[C@@H](C)[C@@H](C=NOC[C@@H](C)[C@H](OCc1ccccc1)C(C)C)OC | -0.469 | -0.235 (inactive) | -0.0647 | -0.124 | -0.12 | 0.266 | -0.61 | 0.447 | 0.386 | 0.102 | 1.86 | -0.0858 | 0.0285 | -0.211 | 0.088 | 0.323 | -1.01 | 0.419 | -0.307 | -0.698 (inactive) |
| COC(=O)CC=C[C@@H](C)[C@@H](C=NOC[C@@H](C)[C@H](OCc1ccccc1)C(C)C)NS(=O)(=O)c1ccc(C)cc1 | -1.05 | 0.216 (inactive) | -0.161 | -0.216 | -0.351 | -0.342 | 0.102 | -0.135 | 0.271 | -0.596 | 1.82 | -0.588 | -0.424 | -1.52 | 0.131 | 0.0249 | -0.48 | 0.329 | -1.57 | 0.419 (inactive) |
| CCc1cc2c(nc1CC)CCN(CCC(C)=NOCC[C@@H]1C=C[C@H](OC(C)=O)[C@@H](COC(C)=O)O1)C2 | 0.466 | 0.497 (inactive) | 0.493 | -0.0798 | 0.0943 | -0.119 | 0.277 | 1.23 | 0.412 | 0.446 | 0.345 | -0.19 | 0.174 | -0.0226 | 0.823 | 0.273 | 0.677 | 1.18 | 0.0479 | 0.855 (inactive) |
| CCc1cc2c(nc1CC)CCN(CCC(C)=NOC(C)CN1CCCCc3nc(C)c(C)cc31)C2 (stereo not given) | 0.0846 | 0.73 (inactive) | 0.0696 | -0.0194 | 0.467 | 1.64 | 0.304 | 1.28 | 0.911 | 1.17 | 0.575 | 1.18 | -0.048 | 0.874 | 1.18 | 0.557 | 2.45 | 0.979 | 0.439 | -0.0579 (inactive) |
| C[C@]12CCC3c4ccc(OCC5CO5)cc4CCC3C1CC[C@@H]2O (stereo not given in full) | 0.754 | 0.257 (inactive) | -0.0932 | 0.0365 | 0.646 | 0.528 | 0.414 | 0.759 | 0.118 | 0.961 | 1.19 | 1.14 | 0.492 | 1 | 0.137 | -0.2 | 4.51 | -0.005 | 1.05 | -0.466 (inactive) |
| COc1ccc(COC(=O)NN=C2C[C@@H](O)[C@@H](O)[C@@H]3[C@@H]4C(=O)N([C@@H](C)c5ccccc5)C(=O)[C@@H]4CC[C@@H]23)cc1 | 0.274 | -0.228 (inactive) | -0.0697 | 0.0318 | 0.171 | -0.211 | 0.131 | -0.196 | 0.448 | 0.162 | -0.253 | 0.661 | -0.313 | 0.373 | 0.244 | 0.272 | -0.304 | 0.244 | 0.242 | 0.447 (inactive) |
| O=C1C=C[C@@H](O)[C@@H]2[C@@H]3C(=O)N(c4cccc(Oc5ccccc5)c4)C(=O)[C@@H]3CC[C@@H]12 | 0.0329 | -0.554 (inactive) | -0.132 | -0.176 | -0.0169 | -0.55 | -0.239 | 0.184 | 0.417 | 0.19 | 0.959 | 0.548 | -0.183 | -0.127 | 0.464 | -0.196 | -0.774 | 0.478 | 0.228 | -0.57 (inactive) |
| CC(C)=CCCC(C)=CCON=C1C[C@@H](O)[C@@H](O)[C@@H]2[C@@H]3C(=O)N(c4cccc(Oc5ccccc5)c4)C(=O)[C@@H]3CC[C@H]12 | 0.631 | 1.38 (inactive) | -0.0288 | -0.155 | 0.376 | 1.23 | 0.163 | 1.02 | 0.492 | 0.609 | 0.364 | 1.03 | 0.132 | 0.693 | 0.559 | 0.252 | -0.137 | 0.719 | 0.197 | 0.664 (inactive) |
| CC(=O)OC[C@H]1O[C@H](CC=NO[C@@H](C)c2cn([C@H](CO)Cc3ccccc3)nn2)C=C[C@@H]1OC(C)=O | 0.447 | 0.0225 (inactive) | 0.0517 | -0.0798 | 0.342 | 1.34 | 0.0198 | 0.987 | 0.394 | 0.506 | -0.0515 | 0.656 | -0.0806 | 0.827 | 0.679 | 0.45 | -1.56 | 1.05 | 0.233 | 1.36 (inactive) |
| CCOC(=O)[C@H](Cc1ccccc1)NC(=O)CCC1CC(OC(=O)NCc2ccc3c(c2)OCO3)CC2(CCCC(COC(=O)NCCOC)O2)O1 (stereo not given in full) | -0.756 | 0.0786 (inactive) | 0.163 | -0.0785 | 0.134 | 0.577 | -0.172 | 1.3 | 0.379 | 1.06 | 0.431 | 1.14 | -0.341 | 0.69 | 0.808 | 0.455 | -0.599 | 1.26 | 0.581 | 0.724 (inactive) |

From PubChem BioAssay
